We go through ten compounds from PubChem BioAssay.

Activity calls are given as the source filed them.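 How the source made its calls, unless noted: active means inhibition at or above 50% at 10 µM; inactive means inhibition below 50%.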

Experiment [1] can be described thus: inhibitors of TNFa-induced NFkB p65 translocation, primary screen, imaging, HUVEC, MLSMR starter and 10KST1 sets (AID 438;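 active means inhibition above 20% together with a positive visual image hit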;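 further: compound added about 3h40 before a 20 min TNFalpha stimulation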;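 on inhibition: signal is the nuclear over cytoplasmic p65 intensity ratio per well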). The following applies: HUVEC TNFa-induced p65 nuclear translocation; cell count: measured here: nuclei count (cytotoxicity indicator), at 2.08 µM; inhibition: at 2 µM, stronger effect = higher value, 0% TNFa-plus-vehicle, 100% no-TNFa wells.
Experiment [2] can be described thus: inhibitors of mutant huntingtin aggregation, primary screen, imaging, exon1htt(103Q)mCFP cells, high-content imaging (AID 483;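 active means visual image review flags a hit and inhibition of aggregation exceeds 20%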;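 further: compound exposure lasted 3 days before fixation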;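 on nuclei count: percent of the per-plate median nuclei count of sample wells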). The note with it: exon1htt(103Q)mCFP cell line, aggregate imaging, at 2 µM; inhibition of aggregation: stronger effect = higher value; nuclei count: measured here: cell count, toxicity.
The nature of experiment [3]: inhibitors of E-selectin induction by TNFa, primary screen, imaging, HUVEC, immunofluorescence, MLSMR starter and 10KST1 sets (AID 487;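 active means visually confirmed hit in the image check and inhibition above 20%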;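 on inhibition: signal is fraction of cell area covered by stained E-selectin grains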;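 on nuclei count: 100% = median nuclei count of all wells on the same plate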). The note with it: HUVEC TNFalpha-induced E-selectin immunofluorescence imaging, at 2 µM; inhibition: stronger effect = higher value; nuclei count: measured here: cell number, toxicity.
For experiment [4], the target named is Voltage-gated potassium channel subunit beta-2 (Rattus norvegicus) (UniProt P62483). As to the kind of experiment: KvBeta enzyme negative modulators, primary screen, biochemical, NADPH fluorescence (AID 622;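 active means fluorescence slope higher than the sample average by over 3 SD, cut at about -0.22 in these data, passing the limit was not always enough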;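 further: slope of raw intensity against log time taken from 70 to 1610 s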). The following applies: recombinant KvBeta, 4-cyanobenzaldehyde reduction, at 10 µM, stronger effect = higher value.
Chain of Voltage-gated potassium channel subunit beta-2 (Rattus norvegicus) (P62483 whole entry, looked up): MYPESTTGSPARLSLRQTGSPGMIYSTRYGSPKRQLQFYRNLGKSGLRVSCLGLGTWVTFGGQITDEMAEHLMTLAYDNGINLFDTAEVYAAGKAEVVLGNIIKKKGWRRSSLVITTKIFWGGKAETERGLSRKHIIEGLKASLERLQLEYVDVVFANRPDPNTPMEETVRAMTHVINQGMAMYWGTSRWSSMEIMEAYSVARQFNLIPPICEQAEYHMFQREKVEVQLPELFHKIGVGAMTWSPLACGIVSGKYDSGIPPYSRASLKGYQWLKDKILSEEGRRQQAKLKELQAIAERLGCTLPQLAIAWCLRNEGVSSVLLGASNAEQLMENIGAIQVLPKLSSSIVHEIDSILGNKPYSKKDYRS
Experiment [5] has the same target. Nature of the experiment: KvBeta positive modulators, primary screen, biochemical, NADPH fluorescence (AID 623;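 active means NADPH fluorescence slope more negative than the mean of all samples by about 3 SD, 99.7% confidence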;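 further: fluorescence intensity change per second fitted from 20 to 320 s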). The following applies: Recombinant KvBeta, NADPH fluorescence decrease slope, 10 min; at 10 µM; stronger effect = lower value.
Experiment [6] has as its target Alpha-2C adrenergic receptor (Homo sapiens) (UniProt P18825). Nature of the experiment: modulators of alpha2C/GIRK thallium flux, primary screen, cell-based, HEK293 alpha2C/GIRK1/2 (AID 624;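 active means fluorescence slope after compound addition differing from the mean of all screened samples at 99.7% confidence, in either direction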;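 further: slope of fluorescence ratio to pre-addition baseline per second over 15 to 24 s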). The following applies: thallium flux BTC fluorescence, at 10 µM, actives lie on both sides.
A short description of experiment [7]: inhibitors of Sendai virus-induced IRF3 signaling, primary screen, TLR/RLR signaling modifier project, cell-based, Sendai virus stimulus, luciferase, 10K MLSCN set (AID 602276).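 Further: firefly luciferase from ISG56 promoter only with Renilla not read in this screen; 0% = Sendai virus plus DMSO and 100% = medium plus DMSO without virus.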 The note with it: HEK293 RL24 IRF3 luciferase reporter, at 10 µM, stronger effect = higher value. In general terms: Reporter assays use an easily measured gene product as a stand-in for the process of interest.

Experiment [8] can be described thus: inhibitors of poly I:C-induced TLR3 signaling, primary screen, cell-based, poly I:C stimulus, luciferase, 10K MLSCN set (AID 602277;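 active means inhibition of the reporter signal at or above 50%; inactive means inhibition below 50%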). The following applies: HEK293-TLR3 RL24 IRF3 luciferase reporter, at 10 µM, stronger effect = higher value.

Chain of Alpha-2C adrenergic receptor (Homo sapiens) (P18825 whole entry, looked up): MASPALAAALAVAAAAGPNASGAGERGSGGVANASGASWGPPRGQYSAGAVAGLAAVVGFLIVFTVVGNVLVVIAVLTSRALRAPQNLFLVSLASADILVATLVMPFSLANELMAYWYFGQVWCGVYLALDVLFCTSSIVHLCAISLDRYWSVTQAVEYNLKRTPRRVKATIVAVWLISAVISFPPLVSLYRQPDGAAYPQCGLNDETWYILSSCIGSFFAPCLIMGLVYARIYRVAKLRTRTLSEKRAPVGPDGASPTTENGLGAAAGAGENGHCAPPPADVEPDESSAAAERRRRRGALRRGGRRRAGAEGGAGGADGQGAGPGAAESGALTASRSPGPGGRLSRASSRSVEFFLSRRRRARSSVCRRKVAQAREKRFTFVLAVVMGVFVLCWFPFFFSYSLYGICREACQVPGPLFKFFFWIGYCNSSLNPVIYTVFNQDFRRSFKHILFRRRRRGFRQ

The term inhibition denotes the drop in the measured response relative to a control, in per cent. For `O=S(NCc1ccco1)C12CC3CC(CC(C3)C1)C2` (stereo not given), in experiment [1], the cell count was found to be 426. Besides, the inhibition in experiment [1] was 12.5% (inactive); in experiment [3], -2.2% (inactive); in experiment [7], -5.22% (inactive); in experiment [8] it was 0.485% (inactive). Also, in experiment [2], the inhibition of aggregation is 1.2% (inactive). Moreover, the results for the nuclei count in experiment [2] and in experiment [3] were 102% and 101%, respectively. Besides, in experiment [4], the fluorescence slope is -0.582 (inactive). Further, the NADPH fluorescence slope in experiment [5] is -2e-07 (inactive). In addition, the slope in experiment [6] is 0.00485 (inactive).

`COc1ccccc1OCC(=O)N1CCNC1=O`: the cell count in experiment [1] amounted to 652. Also, the inhibition was 2.2% (inactive) in experiment [1], -78.6% (inactive) in experiment [3], 0.107% (inactive) in experiment [7] and 20.1% (inactive) in experiment [8]. Besides, in experiment [2], the inhibition of aggregation is -1.9% (inactive). Moreover, the nuclei count was 101% in experiment [2] and 104% in experiment [3]. Further, the fluorescence slope in experiment [4] is -0.548 (inactive). The NADPH fluorescence slope in experiment [5] was -4.2e-06 (inactive). The slope in experiment [6] was 0.00602 (inactive).

Regarding `COc1ccc(CNC(=O)CN(C(=O)c2ccc(CN3CCOCC3)o2)C2CCCC2)cc1`, the cell count in experiment [1] came to 449. For the same compound, the inhibition in experiment [1] is 5.5% (inactive); in experiment [3], -94.6% (inactive); in experiment [7] it was 17.1% (inactive); in experiment [8], 11.7% (inactive). The inhibition of aggregation in experiment [2] is -0.5% (inactive). In addition, the nuclei count in experiment [2] was 98.3%; in experiment [3] it was 107%. Also, the fluorescence slope in experiment [4] was -0.613 (inactive). Moreover, in experiment [5], the NADPH fluorescence slope is -4.4e-05 (inactive). Besides, the slope in experiment [6] is 0.00446 (inactive).

Regarding `O=C(NC1CCCCC1)n1c(=O)oc2ccc(Cl)cc21`, in experiment [1], the cell count was 666. In addition, the inhibition is 13.9% (inactive) in experiment [1], 23.4% (inactive) in experiment [3], -1.88% (inactive) in experiment [7] and -13.8% (inactive) in experiment [8]. Moreover, in experiment [2], the inhibition of aggregation was -4.2% (inactive). The values for the nuclei count in experiment [2] and in experiment [3] were 103% and 107%, respectively. The fluorescence slope in experiment [4] is -0.622 (inactive). In experiment [5], the NADPH fluorescence slope was -3.6e-05 (inactive). Besides, the slope in experiment [6] was 0.00609 (inactive).

Regarding `CCOC(=O)c1sc2cccc(F)c2c1N`, in experiment [1], the cell count turned out to be 546. The inhibition in experiment [1] was -17.8% (inactive); in experiment [3], 4.5% (inactive); in experiment [7], -3.55% (inactive); in experiment [8] it was -14.4% (inactive). For the same compound, in experiment [2], the inhibition of aggregation was 24.4% (inactive). The nuclei count is 102% in experiment [2] and 110% in experiment [3]. Also, the fluorescence slope in experiment [4] is -0.319 (inactive). In experiment [5], the NADPH fluorescence slope was -7.4e-05 (inactive). Also, in experiment [6], the slope is 0.00522 (inactive).

Turning to `COc1ccccc1CNC(=O)C1CCCN(S(=O)(=O)c2cccc3cccnc23)C1` (stereo not given), the cell count in experiment [1] was found to be 783. In addition, the inhibition was -5.1% (inactive) in experiment [1], -38.9% (inactive) in experiment [3], 3.46% (inactive) in experiment [7] and 26.9% (inactive) in experiment [8]. Besides, the inhibition of aggregation in experiment [2] was -33.4% (inactive). The nuclei count stood at 102% in experiment [2] and 108% in experiment [3]. In addition, the fluorescence slope in experiment [4] is -0.592 (inactive). Further, in experiment [5], the NADPH fluorescence slope is -5.8e-05 (inactive). The slope in experiment [6] is 0.00706 (inactive).

Regarding `O=C(NC1(C(=O)NC2CCCCC2)CCCCC1)c1ccc2c(c1)OCO2`, the cell count in experiment [1] amounted to 578. The inhibition in experiment [1] is 6.3% (inactive); in experiment [3] it was -45.8% (inactive); in experiment [7] it was 7.94% (inactive); in experiment [8] it was 19% (inactive). In addition, the inhibition of aggregation in experiment [2] was 16.2% (inactive). In addition, the nuclei count in experiment [2] stood at 96.2%; in experiment [3], 91.4%. The fluorescence slope in experiment [4] is -0.524 (inactive). Besides, the NADPH fluorescence slope in experiment [5] is -3.1e-05 (inactive). The slope in experiment [6] was 0.00509 (inactive).

As to `COc1ccc(OC)c(C(=O)COC(=O)c2cc(C)oc2C)c1`, in experiment [1], the cell count was determined as 747. Also, the inhibition in experiment [1] was -9.6% (inactive); in experiment [3] it was -2.3% (inactive); in experiment [7], 6.43% (inactive); in experiment [8] it was -0.082% (inactive). Further, the inhibition of aggregation in experiment [2] was 38.1% (inactive). For the same compound, the nuclei count in experiment [2] stood at 103%; in experiment [3], 114%. The fluorescence slope in experiment [4] is -0.361 (inactive). Moreover, the NADPH fluorescence slope in experiment [5] was 2.4e-05 (inactive). For the same compound, the slope in experiment [6] was 0.00558 (inactive).

`CC(Sc1nnnn1C)C(=O)Nc1ccc(Oc2ccccc2)cc1` (stereo not given): the cell count in experiment [1] turned out to be 354. Further, the inhibition in experiment [1] was 0.5% (inactive); in experiment [3] it was -72.3% (inactive); in experiment [7], -8.41% (inactive); in experiment [8] it was -9.23% (inactive). Besides, in experiment [2], the inhibition of aggregation is -25.9% (inactive). For the same compound, the results for the nuclei count in experiment [2] and in experiment [3] were 105% and 125%, respectively. For the same compound, the fluorescence slope in experiment [4] is -0.505 (inactive). The NADPH fluorescence slope in experiment [5] was -2.8e-05 (inactive). In experiment [6], the slope is 0.00778 (inactive).

On to `COc1cc2c(C)nc(C)c(C#N)c2cc1OC`, for which, in experiment [1], the cell count was 709. Also, the inhibition in experiment [1] is -23.3% (inactive); in experiment [3], -12.4% (inactive); in experiment [7] it was 2.98% (inactive); in experiment [8], 2.54% (inactive). The inhibition of aggregation in experiment [2] was -17.8% (inactive). In addition, the nuclei count in experiment [2] stood at 85.6%; in experiment [3], 124%. Further, in experiment [4], the fluorescence slope was -0.481 (inactive). Besides, the NADPH fluorescence slope in experiment [5] was -4.4e-05 (inactive). Besides, in experiment [6], the slope was 0.00598 (inactive).
